Data on 50 molecules can be found in PubChem BioAssay AID651550 (National Center for Advancing Translational Sciences (NCATS), 2012).

The whole screen tested about 360,000 compounds, of which about 1,100 (0.31%) were called active. The sample as a whole holds a higher share of actives than the screen did. A number with no mark means an inactive call. Cut-off read from the data, not from the text of the source: active = activity change below about -80%; inconclusive = mostly about -51% to -80%; inactive = weaker than that.
% is set by controls: 0 for no effect and ±100 for the full control effect.

The experiment deals with RAC-alpha serine/threonine-protein kinase (Homo sapiens) (UniProt P31749). Nature of the experiment: HTS Assay for Inhibitors of Akt Phophorylation: Primary Screen. Particulars: Neuro2A IGF-stimulated pAkt S473 HTRF, 20 min; at 50 µM, stronger effect = lower value. From the text: The serine/threonine protein kinase Akt (protein kinase B) regulates various cellular processes, including cell survival, growth, proliferation, migration and differentiation. It has been well established that Akt is activated through two essential steps involving membrane translocation and phosphorylation. Cytosolic Akt is recruited to the plasma membrane via the interaction between the PH domain and membrane PIP3 produced by phosphoinositide-3 kinase (PI3K) upon growth factor receptor stimulation. The membrane-Akt interaction results in conformational changes of Akt, enabling its activation through phosphorylation at T308 in the kinase domain and at S473 in the C-terminal hydrophobic motif by PDK1 and mTOR-rictor complex (mTORC2), respectively. […] These findings indicate that S473 phosphorylation, as an important modulator of Akt activation, may be a valuable drug target for cell growth, survival, proliferation and differentiation. These inhibitors also may have significant therapeutic potential with fewer side effects, especially for the conditions involving hyperactive Akt signaling, such as cancer and Alzheimer's disease.
To this end, a miniaturized assay was developed to be screened against the Molecular Libraries Small Molecule Repository (MLSMR).
NIH Chemical Genomics Center [NCGC]
NIH Molecular Libraries Probe Centers Network [MLPCN]
Assay Submitter (PI): Hee-Yong Kim, National Institute on Alcohol Abuse and Alcoholism
3 uL of Neuro2A cell suspension in DMEM containing 0.5% FBS and […] antibiotics mix was plated in a white solid bottom tissue culture-treated 1536-well plate (Greiner Bio-One, Monroe, NC) at 4,500 cells per well and incubated overnight at 37 deg C. 23 nL/well of compound solutions in DMSO was added with Pintool transfer (Kalypsis, San Diego, CA) at single […] final concentration. Then, the cells were stimulated with 1.5 uL of IGF (6 nM final concentration) and incubated at 37 deg C for 20 min. The reaction was terminated by the addition of 1.5 uL blocking reagent mixed with lysis buffer (1:25 correspondingly) provided with HTRF(R) Phospho Akt (Ser473) kit (Cisbio US, Bedford, MA), with following incubation for 50 min at ambient temperature. The detection HTRF conjugates from the kit were prepared according to the protocol, pre-mixed 1:1 prior to dispensing, and 2 uL/well was added with BioRAPTR FRD dispenser (Beckman Coulter). The assay plates were incubated for 24 hours at ambient temperature, and the HTRF fluorescence was measured using Envision plate reader (PerkinElmer) with excitation at 330nm, emission at 615nm (Eu(3)-Cryptate donor signal) and 665nm (d2 acceptor signal). The ratio of […] was calculated for each well.
(TR-FRET usually uses a lanthanide donor and a delayed reading to cut background.)
For the molecule `Cc1ccccc1CN1C(=O)CSCC1(C)C(=O)Nc1c(C)cccc1C` (stereo not given), the activity change entry was “inactive”. As for `Cc1cc(Br)cn2c(Cc3ccccc3C(F)(F)F)c(-c3ccc(Cl)cc3)nc12`, the activity change entry was “inactive”. Under `COc1ccc(C2/C(=C(/O)c3ccc(OC(C)C)cc3)C(=O)C(=O)N2CCCN2CCOCC2)cc1` (stereo not given) stands “inactive”; under `COc1cc(OC)c(NS(=O)(=O)c2cn(C)cn2)cc1Cl`, “inactive”; under `FC(F)(F)c1cnc(Oc2ccccc2-c2nnc(-c3ccc(Cl)cc3)o2)c(Cl)c1`, -102% (active). Under `O=C(CCS(=O)(=O)c1cccc2nonc12)NCCc1ccccc1Cl` stands 2.49%; under `CC1CCN(c2oc(-c3ccccc3F)nc2C#N)CC1`, “inactive”. Under `COC(=O)c1ccc2nc(-c3ccc(F)cc3)c(Cc3ccc(C)cc3)n2c1` stands “inactive”; under `CCOC(=O)NC(=O)CSc1nnc(SCCC(=O)O)s1`, “inactive”. Take `Cc1cc(C)cc(NC(=O)N2CCC(NC(=O)c3ccc(F)cc3)CC2)c1`: the activity change is -96.8% (active). Under `Cc1cccc(C)c1NC(=O)C(c1ccc(C(F)(F)F)cc1)n1c(=O)c(-c2ccco2)nc2ccccc21` (stereo not given) stands “inactive”. The entry for `COC(=O)c1c(C)[nH]c(C(=O)/C=C/c2ccc(Cl)cc2)c1C` is “inactive”; for `O=C(COC(=O)CCC(=O)c1cccs1)NCc1ccco1` it is -115% (active); for `CC(=O)Cc1nsc(NC(=O)c2ccc(Cl)cc2Cl)n1` it is “inactive”. With `Cc1cc(F)ccc1NC(=O)C(C)n1c2ccccc2c2nc(=O)cc(C)n21` (stereo not given), the activity change result was “inactive”. The figure for `Cc1[nH]c(=O)c(C(=O)/C=C/c2ccccc2)c2c1CCCC2` is -93.4% (active); for `CCOCCn1c(-c2ccccc2)nc2ccccc21` it is “inactive”; for `C=C1C(=O)OC2C1CCC(C)=CCCC1(C)OC21` (stereo not given) it is “inactive”.

On to `N#Cc1nc(Cc2cccc3ccccc23)oc1NCc1ccc2c(c1)OCO2`, for which the activity change is -4.85%. Under `CCOc1ccc(N(CC(=O)NCc2ccc(OC)cc2)S(=O)(=O)c2c(C)noc2C)cc1` stands -134% (active); under `CSc1nc2c(c(=O)[nH]1)C(c1cccc(Cl)c1Cl)CC(=O)N2` (stereo not given), “inactive”; under `COc1ccc(NC(=O)C(c2ccncc2)n2c(=O)c(-c3cc4ccccc4[nH]3)nc3ccccc32)cc1` (stereo not given), “inactive”. The entry for `Cc1cccc(C(=O)OC(C)CN2CCN(C)CC2)c1` (stereo not given) is “inactive”. The entry for `COc1cccc(-c2ccc3c(c2)N(Cc2ccccc2OC)C(=O)C(C)S3)c1` (stereo not given) is “inactive”; for `CCN(CC)CCCN=C(N)N` it is “inactive”.

Turning to `O=c1[nH]n2c(=O)c3c([nH]c2c1N=Nc1ccccc1)CCC3`, the activity change result was “inactive”. For `COC(=O)C[C@H]1C=C[C@@H](NS(=O)(=O)c2ccc(C)cc2)[C@@H](CO)O1`, the activity change entry is “inactive”. The entry for `CCOC(=O)N1CCN(C(=O)C[C@@H]2C[C@@]3(C(=O)OC)CC(C)(C)CC=C3N(Cc3ccco3)C2=O)CC1` is “inactive”; for `Cc1ccc(OCc2nc(C#N)c(N3CCCC3)o2)cc1` it is -113% (active); for `Cc1cccc(C)c1NC(=O)C(c1cccc2ccccc12)n1c(=O)c(-c2ccco2)nc2ccccc21` (stereo not given) it is “inactive”. `CCC(C(=O)NCc1ccccc1)n1c(Cc2cc(F)cc(F)c2)nc2ccccc21` (stereo not given): the activity change entry is “inactive”. The figure for `Cc1cccc(NC(=O)C2CCCN2S(=O)(=O)c2ccc(F)cc2)c1C` (stereo not given) is -118% (active); for `CC(=O)C[C@@H]1OC[C@H](CO)N1S(=O)(=O)c1ccc(C)cc1` it is “inactive”. The entry for `Cc1ccc(S(=O)(=O)N2CC3C(=O)C[C@@H](c4ccccc4Cl)N(S(=O)(=O)c4ccc(C)cc4)C3CC2c2ccccc2)cc1` (stereo not given in full) is “inactive”; for `CCC(c1nc2ccccc2[nH]1)n1c(=O)c(-c2cccs2)nc2ccccc21` (stereo not given) it is “inactive”; for `NC(=NC(=O)c1ccccc1)N1CCOCC1` it is “inactive”. In the case of `CC(NCCO)C(=O)C12CC3CC(CC(C3)C1)C2` (stereo not given), the activity change result is “inactive”.

For `Cc1cccc(NC(=O)Cn2cc(C(=O)c3ccco3)c3ccccc32)c1`, the activity change is 11.5%. As to `Cc1ccc(S(=O)(=O)N2[C@@H](Cc3ccccc3)CO[C@H]2CC(=O)OCc2ccccc2)cc1`, the activity change result was “inactive”. In the case of `CCOC(=O)[C@]12CCCC=C1N(CCC1=CCCCC1)C(=O)[C@H](CC(=O)NCCCCc1ccccc1)C2`, the activity change entry is “inactive”. The entry for `CCOC(=O)c1cc2cc(C)ccc2[nH]1` is “inactive”. The figure for `Cc1ccccc1Nc1nnc(C)c(=O)[nH]1` is -109% (active); for `COc1ccc(OC)c(NC(=O)Cc2cccs2)c1` it is “inactive”; for `CN(C(=O)C1CCN(c2ncnc3c2nc2n3CCCCC2)CC1)C1CCCCC1` it is “inactive”. Under `Cc1cccc(NC(=O)CSC(N)=O)c1C` stands -113% (active); under `COC(=O)[C@]12CCCCC=C1N(Cc1ccc3c(c1)OCO3)C(=O)[C@H](CC(=O)NCc1cccs1)C2`, “inactive”; under `COCCN1C(=O)C(=O)/C(=C(/O)c2ccc(S(=O)(=O)N3CCOCC3)cc2)C1c1ccc(O)c(OC)c1` (stereo not given), “inactive”.

`O=C1c2oc3ccccc3c(=O)c2C(c2cccc(O)c2)N1c1ccccn1` (stereo not given): the activity change entry is “inactive”. The entry for `CCn1cc(C(=O)N2CC(C)CC(C)C2)c(=O)c2cc(S(=O)(=O)N3CCCC3)ccc21` (stereo not given) is “inactive”; for `COc1nc(NCc2ccc(Cl)cc2)nc(OC)n1` it is 1.36%.
